Experimental data reported in the supplement of paper PMC7724964.

T1: SPSB4 1-273 SPRY (domain begin residue: 1, domain end residue: 273), Q96A44
T1 chain: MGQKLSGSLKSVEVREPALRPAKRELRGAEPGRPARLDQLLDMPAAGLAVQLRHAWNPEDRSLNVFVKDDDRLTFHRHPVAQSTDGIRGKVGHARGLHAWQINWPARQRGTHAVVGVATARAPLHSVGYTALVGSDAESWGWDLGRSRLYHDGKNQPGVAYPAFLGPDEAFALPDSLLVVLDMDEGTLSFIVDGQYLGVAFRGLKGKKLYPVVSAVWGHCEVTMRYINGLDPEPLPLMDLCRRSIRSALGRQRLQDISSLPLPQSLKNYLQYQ

T2: SPSB2 26-221 SPRY (domain begin residue: 26, domain end residue: 221), Q99619
T2 chain: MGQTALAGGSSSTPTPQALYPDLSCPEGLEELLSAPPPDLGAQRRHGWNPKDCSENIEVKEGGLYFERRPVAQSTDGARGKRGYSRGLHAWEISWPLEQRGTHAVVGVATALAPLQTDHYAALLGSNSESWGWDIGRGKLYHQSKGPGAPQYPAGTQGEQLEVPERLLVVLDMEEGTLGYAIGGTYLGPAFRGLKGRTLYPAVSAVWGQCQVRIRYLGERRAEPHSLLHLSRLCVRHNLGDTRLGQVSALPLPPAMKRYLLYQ

T3: TDRKH 290-430 TUDOR+SNase (domain begin residue: 290, domain end residue: 430), Q9Y2W6
T3 chain: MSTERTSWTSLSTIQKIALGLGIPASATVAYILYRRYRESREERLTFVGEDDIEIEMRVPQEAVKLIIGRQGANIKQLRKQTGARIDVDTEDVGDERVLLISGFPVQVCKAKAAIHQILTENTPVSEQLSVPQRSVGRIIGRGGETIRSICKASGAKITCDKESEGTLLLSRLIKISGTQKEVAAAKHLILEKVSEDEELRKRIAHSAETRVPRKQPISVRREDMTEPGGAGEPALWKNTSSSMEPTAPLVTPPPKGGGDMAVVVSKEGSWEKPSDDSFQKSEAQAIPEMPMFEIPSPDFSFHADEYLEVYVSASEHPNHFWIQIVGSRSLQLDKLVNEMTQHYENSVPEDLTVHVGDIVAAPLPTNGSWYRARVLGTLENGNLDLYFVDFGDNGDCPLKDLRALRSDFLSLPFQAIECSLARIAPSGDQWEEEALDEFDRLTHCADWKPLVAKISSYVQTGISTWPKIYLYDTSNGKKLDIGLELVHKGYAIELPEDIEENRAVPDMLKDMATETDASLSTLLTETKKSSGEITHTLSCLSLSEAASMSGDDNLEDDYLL

T4: TDRD1 261-449 TUDOR (domain begin residue: 261, domain end residue: 449), Q9BXT4
T4 chain: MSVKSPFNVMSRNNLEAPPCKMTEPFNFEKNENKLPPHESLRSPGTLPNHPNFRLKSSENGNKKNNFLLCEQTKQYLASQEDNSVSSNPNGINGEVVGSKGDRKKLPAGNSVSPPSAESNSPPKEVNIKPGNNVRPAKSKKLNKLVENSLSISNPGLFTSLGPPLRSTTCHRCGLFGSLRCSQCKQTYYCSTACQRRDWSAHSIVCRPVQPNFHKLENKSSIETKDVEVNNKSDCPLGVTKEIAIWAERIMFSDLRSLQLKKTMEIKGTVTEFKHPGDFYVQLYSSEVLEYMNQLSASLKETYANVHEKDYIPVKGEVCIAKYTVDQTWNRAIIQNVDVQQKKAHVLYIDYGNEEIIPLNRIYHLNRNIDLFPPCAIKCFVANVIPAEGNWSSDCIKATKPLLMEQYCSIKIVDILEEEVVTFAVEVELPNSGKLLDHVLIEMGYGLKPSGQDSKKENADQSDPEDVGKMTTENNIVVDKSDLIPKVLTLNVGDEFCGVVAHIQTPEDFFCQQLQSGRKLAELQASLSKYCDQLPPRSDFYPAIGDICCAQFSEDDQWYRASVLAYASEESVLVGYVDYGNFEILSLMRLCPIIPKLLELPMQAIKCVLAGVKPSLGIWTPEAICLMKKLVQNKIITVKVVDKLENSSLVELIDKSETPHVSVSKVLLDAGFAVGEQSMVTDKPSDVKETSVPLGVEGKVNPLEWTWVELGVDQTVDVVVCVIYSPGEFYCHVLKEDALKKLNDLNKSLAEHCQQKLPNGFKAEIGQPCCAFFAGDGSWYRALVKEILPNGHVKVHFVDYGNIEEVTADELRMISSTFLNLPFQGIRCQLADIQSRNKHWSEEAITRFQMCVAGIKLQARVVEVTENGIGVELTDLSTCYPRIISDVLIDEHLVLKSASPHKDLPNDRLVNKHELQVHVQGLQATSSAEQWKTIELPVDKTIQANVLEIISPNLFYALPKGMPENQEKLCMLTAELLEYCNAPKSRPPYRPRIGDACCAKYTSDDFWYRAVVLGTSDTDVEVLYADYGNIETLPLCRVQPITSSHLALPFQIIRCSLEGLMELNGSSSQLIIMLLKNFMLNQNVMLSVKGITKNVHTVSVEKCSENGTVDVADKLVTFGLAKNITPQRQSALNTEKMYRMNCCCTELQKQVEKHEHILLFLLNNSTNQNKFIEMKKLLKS

T5: STAM 1-143 VHS (domain begin residue: 1, domain end residue: 143), Q92783
T5 chain: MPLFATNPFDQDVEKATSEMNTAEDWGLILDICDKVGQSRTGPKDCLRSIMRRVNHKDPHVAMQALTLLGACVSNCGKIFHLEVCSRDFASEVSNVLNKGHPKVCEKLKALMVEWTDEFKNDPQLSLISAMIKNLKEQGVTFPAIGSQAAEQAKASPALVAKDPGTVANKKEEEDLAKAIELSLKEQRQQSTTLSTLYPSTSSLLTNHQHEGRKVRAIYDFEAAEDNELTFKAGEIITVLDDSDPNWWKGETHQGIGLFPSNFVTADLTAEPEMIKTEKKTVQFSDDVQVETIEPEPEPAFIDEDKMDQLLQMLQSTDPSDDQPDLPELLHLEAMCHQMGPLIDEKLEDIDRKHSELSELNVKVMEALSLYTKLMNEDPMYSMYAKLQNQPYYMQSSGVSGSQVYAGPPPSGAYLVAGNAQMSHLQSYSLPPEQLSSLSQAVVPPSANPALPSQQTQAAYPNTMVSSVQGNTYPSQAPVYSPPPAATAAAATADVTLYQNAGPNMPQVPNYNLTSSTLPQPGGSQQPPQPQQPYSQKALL

T6: TCEA2 231-299 TFIIS_C (domain begin residue: 231, domain end residue: 299), Q15560
T6 chain: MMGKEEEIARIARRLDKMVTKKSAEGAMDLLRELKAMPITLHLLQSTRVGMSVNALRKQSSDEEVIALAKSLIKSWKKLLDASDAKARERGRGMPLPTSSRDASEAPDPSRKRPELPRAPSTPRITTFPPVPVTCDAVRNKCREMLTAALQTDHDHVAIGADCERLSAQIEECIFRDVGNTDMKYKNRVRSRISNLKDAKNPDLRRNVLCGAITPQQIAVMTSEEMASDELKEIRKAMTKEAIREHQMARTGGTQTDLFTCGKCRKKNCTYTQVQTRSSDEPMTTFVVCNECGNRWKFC

T7: TERF1 58-268 TRF (domain begin residue: 58, domain end residue: 268), P54274
T7 chain: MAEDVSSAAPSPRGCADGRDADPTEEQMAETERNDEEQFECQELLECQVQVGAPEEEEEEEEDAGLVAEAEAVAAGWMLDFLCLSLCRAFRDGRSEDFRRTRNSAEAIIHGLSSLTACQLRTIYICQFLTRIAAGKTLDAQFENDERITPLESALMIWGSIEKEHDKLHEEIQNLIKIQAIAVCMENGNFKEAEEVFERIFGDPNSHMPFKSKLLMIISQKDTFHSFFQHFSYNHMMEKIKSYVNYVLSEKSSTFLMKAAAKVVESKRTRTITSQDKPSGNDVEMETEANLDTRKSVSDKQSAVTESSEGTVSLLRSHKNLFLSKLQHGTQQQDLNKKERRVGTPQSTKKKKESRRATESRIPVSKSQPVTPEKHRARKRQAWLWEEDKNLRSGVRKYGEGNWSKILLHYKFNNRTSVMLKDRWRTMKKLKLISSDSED


Target: T1, SPSB4 1-273 SPRY (domain begin residue: …
Experiment: phage ELISA signal ratio (GST-PRM binding over GST background); higher = stronger binding of peptide-phage to the PRM
Outline: (§1)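 Five rounds of selection were carried out against human peptide recognition domains fused to the C-terminus of glutathione S-transferase (GST) and expressed in 96-well plates. The M13 phage library presented randomized hexadecapeptides, cysteine-free and glycine-flanked, on the gene-8 major coat protein. For each value, the phage ELISA signal on the GST-domain fusion was divided by the signal on GST alone.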

Binder | phage ELISA signal ratio
QMDYNQNMPSIQWARE | 8.15
MVQDSINNNNWLVPWV | 7.42
WDFVGEWDSNNNTVTR | 7.05

Target: T2, SPSB2 26-221 SPRY (domain begin …
Experiment: as above
Outline: as §1

Binder | phage ELISA signal ratio
MDWNNNWNHSLESTQN | 36.1
HLEQDWNGNWLMNEKD | 41.2
EYTLDENANMEQLWEV | 35.8
KQDYLNVTDWNNNAVM | 44.7
MDFTDVNGNLLNAFTA | 38.3
WDLDWAVSDHNGNVMV | 41.6
YEIMENNNWLNNAGVF | 40.1
MEKDMNGNMAVFEMHH | 39.2
PEFLDENNNVDVGHTW | 38.3
GFEFHPVYDWNNNIQK | 36.6
KKDWNNNIEAWLVGEE | 36.6
YPQWLASSRGEMNNNI | 36.2
EVMYDWNGNASSLLMM | 35.3
PARDINNNAATAYINV | 39.5
RFPMYDHNANLLPLPQ | 38.1
DKYWPVDPNNNMPRFG | 37.4

Target: T3, TDRKH 290-430 TUDOR+SNase (domain begin …
Experiment: as above
Outline: as §1

Binder | phage ELISA signal ratio
REMLDYYQGVWVPPVS | 4.26
HEQNRMDVRNDGRTGF | 8
HELHGHLGPYGYPAGT | 7.85

Target: T4, TDRD1 261-449 TUDOR (domain begin …
Experiment: as above
Outline: as §1

Binder | phage ELISA signal ratio
IWDQWYEWNSEWDRLP | 3.57
ELWQHWDMWNVEEPEF | 7.88
EPGHWMEWIWDTIELE | 9.32
MPLHEWEAGWPWEVVG | 7.35
WNQWQEWTTDHGVLLE | 7.12
EMHWMDIWDSLLPESK | 7.87

target: TLN2 312-417 IRS (domain begin residue: 312, domain end residue: 417), Q9Y4G6; experiment: as above
Outline: as §1

Sequence of TLN2 312-417 IRS (domain begin residue: 312, domain end residue: 417), Q9Y4G6 (Q9Y4G6 whole entry): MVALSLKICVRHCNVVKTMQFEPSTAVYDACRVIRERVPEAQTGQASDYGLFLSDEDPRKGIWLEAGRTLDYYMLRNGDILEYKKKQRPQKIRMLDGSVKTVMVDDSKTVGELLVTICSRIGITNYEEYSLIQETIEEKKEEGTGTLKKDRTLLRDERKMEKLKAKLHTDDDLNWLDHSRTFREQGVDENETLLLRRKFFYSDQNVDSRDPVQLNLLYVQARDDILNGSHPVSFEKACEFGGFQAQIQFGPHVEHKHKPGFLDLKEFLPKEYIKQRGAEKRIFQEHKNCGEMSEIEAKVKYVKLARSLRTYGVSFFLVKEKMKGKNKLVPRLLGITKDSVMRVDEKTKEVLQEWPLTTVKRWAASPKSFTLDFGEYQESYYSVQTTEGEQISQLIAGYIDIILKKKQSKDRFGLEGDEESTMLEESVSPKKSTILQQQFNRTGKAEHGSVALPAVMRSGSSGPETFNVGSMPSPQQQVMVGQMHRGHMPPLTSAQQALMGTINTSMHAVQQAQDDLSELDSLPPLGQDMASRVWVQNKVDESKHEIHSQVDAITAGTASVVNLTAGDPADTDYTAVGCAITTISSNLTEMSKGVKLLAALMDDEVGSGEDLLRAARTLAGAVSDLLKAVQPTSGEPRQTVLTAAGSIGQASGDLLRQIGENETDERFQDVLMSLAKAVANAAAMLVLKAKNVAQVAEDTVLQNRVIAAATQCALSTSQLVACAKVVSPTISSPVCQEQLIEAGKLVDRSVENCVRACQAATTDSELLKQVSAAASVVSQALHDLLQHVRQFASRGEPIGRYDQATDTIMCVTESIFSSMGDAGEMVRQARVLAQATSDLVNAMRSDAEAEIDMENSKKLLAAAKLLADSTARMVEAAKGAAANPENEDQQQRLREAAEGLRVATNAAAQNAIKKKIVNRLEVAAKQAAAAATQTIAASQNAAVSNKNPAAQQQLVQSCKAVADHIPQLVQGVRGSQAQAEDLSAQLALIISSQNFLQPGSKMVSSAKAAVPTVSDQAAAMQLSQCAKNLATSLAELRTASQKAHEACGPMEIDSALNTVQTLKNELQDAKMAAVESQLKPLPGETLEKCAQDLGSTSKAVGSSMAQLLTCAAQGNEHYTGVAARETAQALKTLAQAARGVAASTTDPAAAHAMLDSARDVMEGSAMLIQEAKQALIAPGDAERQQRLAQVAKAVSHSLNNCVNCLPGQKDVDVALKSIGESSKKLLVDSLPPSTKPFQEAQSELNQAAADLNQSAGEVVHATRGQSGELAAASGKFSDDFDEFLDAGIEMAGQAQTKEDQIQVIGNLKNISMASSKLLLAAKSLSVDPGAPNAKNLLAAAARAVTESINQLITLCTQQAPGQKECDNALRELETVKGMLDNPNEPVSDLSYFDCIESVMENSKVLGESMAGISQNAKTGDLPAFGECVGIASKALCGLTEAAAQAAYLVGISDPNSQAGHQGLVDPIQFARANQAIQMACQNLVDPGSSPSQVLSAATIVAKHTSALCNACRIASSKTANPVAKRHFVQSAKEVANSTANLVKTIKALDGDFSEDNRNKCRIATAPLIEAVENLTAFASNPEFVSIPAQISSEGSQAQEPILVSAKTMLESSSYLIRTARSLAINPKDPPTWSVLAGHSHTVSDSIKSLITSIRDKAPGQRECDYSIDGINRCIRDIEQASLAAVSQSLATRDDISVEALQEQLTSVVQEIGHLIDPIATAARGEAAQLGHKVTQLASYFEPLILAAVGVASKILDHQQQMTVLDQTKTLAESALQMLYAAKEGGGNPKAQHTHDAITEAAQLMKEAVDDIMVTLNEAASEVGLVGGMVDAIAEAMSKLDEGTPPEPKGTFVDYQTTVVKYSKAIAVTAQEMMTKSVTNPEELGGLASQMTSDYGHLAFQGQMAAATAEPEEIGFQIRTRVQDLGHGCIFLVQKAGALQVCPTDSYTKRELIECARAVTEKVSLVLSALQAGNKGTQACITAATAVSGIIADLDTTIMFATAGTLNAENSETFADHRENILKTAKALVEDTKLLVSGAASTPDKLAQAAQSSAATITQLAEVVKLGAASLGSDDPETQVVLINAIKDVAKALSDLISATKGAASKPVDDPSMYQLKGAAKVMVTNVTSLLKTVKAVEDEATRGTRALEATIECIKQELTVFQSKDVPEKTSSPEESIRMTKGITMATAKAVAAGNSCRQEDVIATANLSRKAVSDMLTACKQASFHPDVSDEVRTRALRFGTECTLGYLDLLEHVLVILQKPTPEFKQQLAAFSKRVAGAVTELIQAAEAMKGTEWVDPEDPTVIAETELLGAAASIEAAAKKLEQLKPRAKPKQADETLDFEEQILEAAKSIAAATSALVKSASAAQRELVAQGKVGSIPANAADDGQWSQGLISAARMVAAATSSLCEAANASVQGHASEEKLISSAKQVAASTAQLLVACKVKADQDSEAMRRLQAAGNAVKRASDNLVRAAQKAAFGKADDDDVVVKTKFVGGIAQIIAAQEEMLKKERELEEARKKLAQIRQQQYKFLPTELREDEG

Binder | phage ELISA signal ratio
QNNFIQLQEWHWLEGW | 11.2
DMVWTNSFLHSHSQLV | 19.5
NENGSYEEHLAWTWGF | 17.6
VENVYYGPYQWEGSFQ | 15.4
WDLNAQVEHMWQYGIA | 15.9
WTASQYWVYEDGFIPG | 23.7
NQDRVWVGNSAFKSPD | 22
MEWVEVYTKTDYAFPP | 17.8

Target: T5, STAM 1-143 VHS (domain begin residue: …
Experiment: as above
Outline: as §1

Binder | phage ELISA signal ratio
PFDAWPIGWEIQQQYF | 8.91
HSEIWLMTYLDSLAMY | 13
QERNHHDPHALWESLF | 20.8
DQEWLSKPWQFWAMDM | 4.69
EPYMIQVPWESHWDVH | 9.25
TQFNMHDEALFMTKLF | 19.2
AYVWDDWVWTSLPWVE | 6.69
NKHDTEEFMVRTFLSE | 6.48
NPHSHQQFMQAVENHI | 22.2
HESMVMFTDEFFQQYL | 5.23

Target: T6, TCEA2 231-299 TFIIS_C (domain begin …
Experiment: as above
Outline: as §1

Binder | phage ELISA signal ratio
EQWTWEPMWEWMTITD | 5.86
WAWEDMWFMEQLESTE | 3.89

Target: T7, TERF1 58-268 TRF (domain begin residue: …
Experiment: as above
Outline: as §1

Binder | phage ELISA signal ratio
LGHTTAEMIDYMELQW | 15.3
EHSFLFEDWMWEGKDH | 5.48
MLFDDEAMYNWQWHLM | 12.2
SFPLEFTTDYMYNLMA | 18.2

target: TLN1 309-401 IRS (domain begin residue: 309, domain end residue: 401), Q9Y490; experiment: as above
Outline: as §1

Sequence of TLN1 309-401 IRS (domain begin residue: 309, domain end residue: 401), Q9Y490 (Q9Y490 whole entry): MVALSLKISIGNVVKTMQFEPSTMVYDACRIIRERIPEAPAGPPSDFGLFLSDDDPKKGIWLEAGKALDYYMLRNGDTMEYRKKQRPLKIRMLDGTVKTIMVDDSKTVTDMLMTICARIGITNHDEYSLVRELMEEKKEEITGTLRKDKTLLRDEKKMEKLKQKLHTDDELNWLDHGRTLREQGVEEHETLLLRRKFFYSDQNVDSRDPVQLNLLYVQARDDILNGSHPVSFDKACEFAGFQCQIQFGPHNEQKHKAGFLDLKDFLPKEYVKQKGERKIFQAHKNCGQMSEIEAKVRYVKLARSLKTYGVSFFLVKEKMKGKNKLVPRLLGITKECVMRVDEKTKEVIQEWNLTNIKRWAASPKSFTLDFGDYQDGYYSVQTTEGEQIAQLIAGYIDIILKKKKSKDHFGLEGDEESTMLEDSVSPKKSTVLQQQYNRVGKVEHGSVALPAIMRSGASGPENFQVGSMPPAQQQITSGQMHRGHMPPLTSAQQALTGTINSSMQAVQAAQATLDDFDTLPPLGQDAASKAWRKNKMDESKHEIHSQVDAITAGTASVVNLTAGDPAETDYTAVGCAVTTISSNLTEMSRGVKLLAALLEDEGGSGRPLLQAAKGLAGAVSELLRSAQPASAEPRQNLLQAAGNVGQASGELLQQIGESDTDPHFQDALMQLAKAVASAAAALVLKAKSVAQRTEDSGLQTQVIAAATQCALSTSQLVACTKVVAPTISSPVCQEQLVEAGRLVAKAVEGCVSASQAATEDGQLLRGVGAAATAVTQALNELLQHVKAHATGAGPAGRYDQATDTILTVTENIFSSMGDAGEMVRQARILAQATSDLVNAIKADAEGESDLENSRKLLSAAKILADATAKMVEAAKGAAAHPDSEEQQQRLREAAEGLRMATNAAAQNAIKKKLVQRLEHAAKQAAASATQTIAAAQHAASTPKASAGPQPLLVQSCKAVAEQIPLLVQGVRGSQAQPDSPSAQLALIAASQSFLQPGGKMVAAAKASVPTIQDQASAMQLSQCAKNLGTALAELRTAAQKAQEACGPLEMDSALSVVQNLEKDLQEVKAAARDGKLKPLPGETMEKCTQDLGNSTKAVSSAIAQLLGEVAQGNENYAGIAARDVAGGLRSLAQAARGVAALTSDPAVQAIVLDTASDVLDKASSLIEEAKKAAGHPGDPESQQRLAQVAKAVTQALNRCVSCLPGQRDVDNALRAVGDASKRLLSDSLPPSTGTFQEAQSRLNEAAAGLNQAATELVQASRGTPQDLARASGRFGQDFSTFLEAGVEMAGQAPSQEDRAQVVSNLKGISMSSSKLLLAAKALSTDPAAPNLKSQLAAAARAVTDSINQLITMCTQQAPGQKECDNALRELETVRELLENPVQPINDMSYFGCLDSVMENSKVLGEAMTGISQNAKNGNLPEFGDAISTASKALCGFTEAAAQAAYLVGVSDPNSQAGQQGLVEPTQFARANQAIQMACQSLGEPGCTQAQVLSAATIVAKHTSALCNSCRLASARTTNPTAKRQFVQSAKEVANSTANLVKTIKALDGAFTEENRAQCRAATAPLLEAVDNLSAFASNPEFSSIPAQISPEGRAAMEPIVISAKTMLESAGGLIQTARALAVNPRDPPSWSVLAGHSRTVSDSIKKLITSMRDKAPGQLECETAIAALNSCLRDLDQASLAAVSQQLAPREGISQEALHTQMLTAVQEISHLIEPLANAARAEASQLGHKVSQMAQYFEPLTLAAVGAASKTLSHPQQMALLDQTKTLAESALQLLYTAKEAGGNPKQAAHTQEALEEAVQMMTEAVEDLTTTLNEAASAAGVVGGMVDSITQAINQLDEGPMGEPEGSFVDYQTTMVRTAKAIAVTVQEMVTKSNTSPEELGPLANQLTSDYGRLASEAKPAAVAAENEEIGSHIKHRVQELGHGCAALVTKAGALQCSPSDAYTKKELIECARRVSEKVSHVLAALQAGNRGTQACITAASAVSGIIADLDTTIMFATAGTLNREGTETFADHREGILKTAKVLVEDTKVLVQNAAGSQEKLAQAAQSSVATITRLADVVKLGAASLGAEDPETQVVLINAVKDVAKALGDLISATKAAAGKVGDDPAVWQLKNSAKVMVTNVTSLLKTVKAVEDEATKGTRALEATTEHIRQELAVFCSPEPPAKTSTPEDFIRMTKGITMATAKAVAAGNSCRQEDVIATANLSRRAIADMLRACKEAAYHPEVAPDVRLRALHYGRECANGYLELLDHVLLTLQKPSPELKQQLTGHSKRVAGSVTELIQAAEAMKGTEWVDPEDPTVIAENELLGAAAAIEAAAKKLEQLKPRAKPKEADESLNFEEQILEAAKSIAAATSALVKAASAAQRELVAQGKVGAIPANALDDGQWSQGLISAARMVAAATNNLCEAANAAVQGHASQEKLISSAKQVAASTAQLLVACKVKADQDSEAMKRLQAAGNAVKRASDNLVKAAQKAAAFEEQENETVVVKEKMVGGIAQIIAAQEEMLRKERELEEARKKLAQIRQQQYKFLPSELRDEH

Binder | phage ELISA signal ratio
PNVGEWQYNLSYIWEM | 15.5
EFTMNWQYPTQYNFIQ | 15.3
VETQWEQWQEYGLKFS | 16.2

target: TOM1 1-153 VHS (domain begin residue: 1, domain end residue: 153), O60784; experiment: as above
Outline: as §1

Binder | phage ELISA signal ratio
PWWLEYEMPITRESPV | 4.45

target: SUB1 58-127 PC4 (domain begin residue: 58, domain end residue: 127), P53999; experiment: as above
Outline: as §1

Binder | phage ELISA signal ratio
DEEEWWWQFQSHQLPE | 8.77
